Compounds without any hit were thinned out: in the full panel of roughly 83,000, 20% have a hit.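 Values shown are percent growth following 48 h exposure of cells in 96-well plates to a single concentration of compound; below 10 was considered active.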 Unmarked numbers belong to inactive results. Activity calls are given as the source filed them.

The assay concerns NCI/ADR-RES ovarian. Briefly: NCI-60 one-dose screen, 48 h (100 = growth as untreated, 0 = no growth, -100 = all killed). As to conditions: 10 µM unless noted. As for the experimental part:
Growth inhibition of the NCI/ADR-RES human […] tumor cell line is measured as a screen for anti-cancer activity. Cells are grown in 96 well plates and exposed to the test compound for 48 hours. Compounds are tested at a single concentration, which is 10^-5 M for most compounds. The reported endpoint is percent growth (GI% or GIPRCNT), where numbers from 0 - 100% represent growth inhibition, and numbers from -100% - 0 represent cell death. For example, a value of 40 represents 60% growth inhibition. A value of 0 means no net growth occurred over the course of the experiment. A value of -40 indicates 40% of cells at the beginning of the experiment died by the end of the experiment. A value of -100 means all cells are dead at the end of the experiment.
NCI-60 Human Tumor Cell Lines Screen was performed using the standard one-dose NCI protocol, which is described in more detail at https://dtp.cancer.gov/discovery_development/nci-60/default.htm.
Compounds with GIPRCNT values below 10 were considered active. Activity score was based on GIPRCNT using the following formula: […]
Score is 0 for GIPRCNT values of 100 or above, 50 for GIPRCNT values of 0, and 100 for GIPRCNT values of -100.
Take `O=C(CCCCCCCCC(=O)N/N=C\c1cc(Cl)ccc1O)N/N=C\c1cc(Cl)ccc1O`: the growth is 17.4%.
Turning to `C=CC1(C)C(O[Si](C)(C)C(C)(C)C)CC2C3OC(=O)NC31c1cccc3c1[C@H](C(=O)N3C)C2(C)C` (stereo not given in full), the growth is 60.5%.
With `COc1cc(C2C3=C(COC3=O)N(CCO)c3cc4c(cc32)OCCO4)cc(OC)c1OC` (stereo not given) the figure was 48.2%; with `O=C(c1ccc(Cl)cc1Cl)N1c2ccccc2Sc2ccccc21`, 60.9%; with `Cc1[nH]c(C(=O)Nc2cccc(OC3CCNCC3)c2)c(Cl)c1Cl`, 89.2%.
With `CCc1cccc(Sc2cc(C(=O)N3Cc4ccc(OCCN(C)C)cc4C3)ccc2O)c1`, the growth is 50.4%.
As to `CN(Cc1cnc2nc(N)nc(N)c2n1)c1c(Cl)cc(C(=O)NC(CCC(=O)O)C(=O)O)cc1Cl` (stereo not given), the growth is 35.1%.
Consider `COc1ccc(C(c2cc(OC)c(OC)c(OC)c2)N2CCCC2)cc1` (stereo not given), for which the growth was 69.4%.
Consider `Cc1cc(C)cc(Nc2ccc([N+](=O)[O-])c(NCCN3CCOCC3)n2)c1`, for which the growth is 18.1%.
As to `Cn1cc(-c2ccc3cc(-c4ccc(CC(=O)Nc5cc(C(C)(C)C)on5)cc4)cnc3c2)cn1`, the growth is 33.1%.
Take `CCN1C(=S)N(CC)C2C1NC(=S)N2/N=C/C=C/c1ccccc1OC` (stereo not given): the growth is -9.38% (active).
With `O=C(Nc1cccnc1Nc1ccc(Cl)cc1)c1cn(Cc2ccc(F)cc2)nn1` the figure was 96.2%; with `CCn1cc(C(=O)N/N=C/c2ccc(Br)cc2)c(=O)c2cc(F)c(N3CCNC(C)C3)c(F)c21` (stereo not given), 83.3%; with `Fc1ccc(CNc2c3ccccc3nc3ccccc23)cc1`, 29.7%.
With `CCCCN1C(=O)/C(=c2\sc3n(c2=O)NC2C(N=3)N(CC)C(=O)N2CC)c2ccccc21` (stereo not given) the figure was 20.5%; with `CCN(CC)c1ccc(/C=C\c2cc(C)c3cc(C)ccc3n2)cc1`, -4.28% (active).
With `O=C(N/N=C/c1ccc(O)cc1O)c1ccc(Nc2ccnc(C(F)(F)F)c2)cc1` the figure was 64.2%; with `COc1cccc(/C=C/C(=O)c2cc3c(N)c(C(=O)Nc4ccccc4C)sc3nc2C)c1`, 10.1%.
As to `C=C1C(=O)O[C@H]2[C@H]1CC/C(COC(=O)/C=C\C(=O)NCc1ccc(Cn3c(=O)sn(-c4ccccc4)c3=O)cc1)=C\CC[C@@]1(C)O[C@@H]21`, the growth is 111%.
Consider `S=c1ssnc1-c1cccs1`, for which the growth is 97.2%.
With `NC(=O)c1ccc(NC(=O)c2oc3ccccc3c2-c2cnn(-c3ccccc3)c2)cc1`, the growth is -3.84% [50 µM] (active).
As to `COc1ccc2c(c1)c(-c1nonc1-c1c[nH]c3ccc(Br)cc13)cn2C`, the growth is 34.9%.
With `O=C1c2cc3c(cc2-c2c1c1ccc(Cl)cc1c(=O)n2C[C@H](O)CO)OCO3`, the growth is 3.2% (active).
`Clc1nn2c(Cn3cnc4c(NCc5ccccc5)ncnc43)nnc2c2ccccc12`: the growth is 40.6%.
On to `CC(C)(C)c1cc(C=Nc2cccc(C(F)(F)F)c2)c(O)c(C(C)(C)C)c1`, for which the growth is 99.9%.
On to `CS(=O)(=O)Cc1cnc(C2OCCO2)s1`, for which the growth is 103%.
With `CCOC(=O)N1CCN(S(=O)(=O)c2oc(-c3ccc(Cl)cc3)nc2C#N)CC1`, the growth is 102%.
Take `CC(C)CN1CC(C(=O)Nc2ccc3c(c2)-c2ccccc2C3)CC1=O` (stereo not given): the growth was 67.7% [50 µM].
With `O=[N+]([O-])/C(=C\c1ccco1)c1ccccc1Cl` the figure was 85.5%; with `CC(=O)c1c(Nc2ccc(F)c(F)c2F)[nH]c2c(F)cc(F)cc2c1=O`, 1.67% (active); with `COc1ccc(C2=NN(C(C)=O)C(c3ccc(Oc4ccnc5cc(Cl)ccc45)c(OC)c3)C2)cc1` (stereo not given), 44.7%.
With `COc1ccc(Cc2cnc(NC(=O)c3sc4ccccc4c3Cl)s2)cc1` the figure was 6.4% (active); with `O=C(c1ccc(F)c(Cl)c1)N1c2ccccc2Sc2ccccc21`, 39.8%.
As for `CCCCCCCCn1ccc2cc(NC(=O)Cn3cc(CN4CCN(CC)CC4)nn3)ccc21`, the growth was 97.7%.
With `CN(C)c1ccc(/C=C/C(=O)c2ccccc2)cc1`, the growth was 81.3%.
Consider `O=C(N/N=C/c1ccc([N+](=O)[O-])cc1)c1ccc2nc(-c3ccc(Cl)cc3)[nH]c2c1`, for which the growth is 77.3%.
On to `CC(C)c1ccc(C(=O)Nc2sc3cc(O)ccc3c2C#N)cc1`, for which the growth is 11.2%.
Turning to `Cc1ccc(C)c(-n2c(-c3ccc(Br)cc3)csc2=NC(=O)c2ccccc2F)c1`, the growth was 56.7%.
`COc1ccc(-c2cc(-c3ccc(OC)cc3)nc(NCCCNc3ccnc4cc(Cl)ccc34)n2)cc1`: the growth is 71.7%.
Turning to `COc1ccc(-c2ccc(-c3ccc(C(=N)N)cn3)s2)cc1`, the growth is 101%.

The values above are taken from PubChem BioAssay (NCI).
